Test results from the supplement of paper PMC8728848.
Shown is part of a subset that was picked to be rich in the strongest signals.

What was measured:
Assay in all cases: glycan array binding signal (z-score within array); higher = stronger binding
Details in all cases: glycan notation: IUPAC condensed, linker removed
Fuc(a1-2)Gal = molecular target: Fuc(a1-2)Gal
Summary of the method: (§1)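 The binding signal is a Z-score computed within each array and averaged over linkers. Arrays of the same protein sequence at different concentrations or buffers were also averaged together. Data originate from 3228 arrays in the Consortium for Functional Glycomics database, kept only where the protein sequence was available.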

[1] = molecular target: Fuc(a1-2)Gal(b1-3)GalNAc(b1-4)[Neu5Ac(a2-3)]Gal(b1-4)Glc
Summary of the method: as §1

[2] = molecular target: Fuc(a1-2)Gal(b1-4)[Fuc(a1-3)]GlcNAc(b1-2)Man(a1-3)[Fuc(a1-2)Gal(b1-4)[Fuc(a1-3)]GlcNAc(b1-2)Man(a1-6)]Man(b1-4)GlcNAc(b1-4)[Fuc(a1-6)]GlcNAc
Summary of the method: as §1

[3] = molecular target: Fuc(a1-2)Gal6S(b1-3)GlcNAc6S
Summary of the method: as §1

[4] = molecular target: Fuc(a1-2)Gal6S(b1-4)Glc6S
Summary of the method: as §1

[5] = molecular target: Fuc(a1-2)[GalNAc(a1-3)]Gal(b1-4)GlcNAc(b1-2)Man
Summary of the method: as §1

[6] = molecular target: Fuc(a1-2)[GalNAc(a1-3)]Gal(b1-4)GlcNAc(b1-6)GalNAc
Summary of the method: as §1

[7] = molecular target: Fuc(a1-3)[Gal(b1-4)]Glc6S
Summary of the method: as §1

[8] = molecular target: Fuc(a1-3)[Gal3S(b1-4)]Glc
Summary of the method: as §1

[9] = molecular target: Gal(a1-3)Gal(b1-3)GlcNAc(b1-3)GalNAc
Summary of the method: as §1

[10] = molecular target: Gal(a1-3)[Gal(a1-4)]Gal(b1-4)GlcNAc
Summary of the method: as §1

[11] = molecular target: Gal(a1-4)Gal(b1-4)GlcNAc(b1-2)Man(a1-3)[Gal(a1-4)Gal(b1-4)GlcNAc(b1-2)Man(a1-6)]Man(b1-4)GlcNAc(b1-4)GlcNAc
Summary of the method: as §1

[12] = molecular target: Gal(a1-4)Gal(b1-4)GlcNAc(b1-3)Gal(b1-4)Glc
Summary of the method: as §1

[13] = molecular target: Gal(b1-3)GlcNAc(b1-3)Gal(b1-4)GlcNAc(b1-2)[Gal(b1-3)GlcNAc(b1-3)Gal(b1-4)GlcNAc(b1-6)]Man(a1-6)[Gal(b1-3)GlcNAc(b1-3)Gal(b1-4)GlcNAc(b1-2)Man(a1-3)]Man(b1-4)GlcNAc(b1-4)[Fuc(a1-6)]GlcNAc
Summary of the method: as §1

[14] = molecular target: Gal(b1-3)GlcNAc(b1-3)Gal(b1-4)GlcNAc(b1-3)Gal(b1-4)GlcNAc(b1-2)[Gal(b1-3)GlcNAc(b1-3)Gal(b1-4)GlcNAc(b1-3)Gal(b1-4)GlcNAc(b1-6)]Man(a1-6)[Gal(b1-3)GlcNAc(b1-3)Gal(b1-4)GlcNAc(b1-3)Gal(b1-4)GlcNAc(b1-2)Man(a1-3)]Man(b1-4)GlcNAc(b1-4)[Fuc(a1-6)]GlcNAc
Summary of the method: as §1

[15] = molecular target: Gal(b1-3)GlcNAc(b1-6)Gal(b1-4)GlcNAc
Summary of the method: as §1

[16] = molecular target: Gal(b1-3)[Fuc(a1-4)]GlcNAc
Summary of the method: as §1

[17] = molecular target: Gal(b1-4)GlcNAc(b1-2)Man(a1-3)[Gal(b1-4)GlcNAc(b1-2)Man(a1-6)][Gal(b1-4)GlcNAc(b1-4)]Man(b1-4)GlcNAc(b1-4)[Fuc(a1-6)]GlcNAc
Summary of the method: as §1

[18] = molecular target: Gal(b1-4)GlcNAc(b1-2)Man(a1-3)[Gal(b1-4)GlcNAc(b1-2)Man(a1-6)][GlcNAc(b1-4)]Man(b1-4)GlcNAc(b1-4)[Fuc(a1-6)]GlcNAc
Summary of the method: as §1

[19] = molecular target: Gal(b1-4)GlcNAc(b1-2)Man(a1-6)[Man(a1-3)]Man(b1-4)GlcNAc(b1-4)GlcNAc
Summary of the method: as §1

[20] = molecular target: Gal(b1-4)GlcNAc(b1-2)[Gal(b1-4)GlcNAc(b1-4)]Man(a1-3)[GlcNAc(b1-4)][Gal(b1-4)GlcNAc(b1-2)Man(a1-6)]Man(b1-4)GlcNAc(b1-4)GlcNAc
Summary of the method: as §1

[21] = molecular target: Gal(b1-4)GlcNAc(b1-3)Gal(b1-4)GlcNAc(b1-3)Gal(b1-4)GlcNAc(b1-3)Gal(b1-4)GlcNAc(b1-2)Man(a1-3)[Gal(b1-4)GlcNAc(b1-3)Gal(b1-4)GlcNAc(b1-3)Gal(b1-4)GlcNAc(b1-3)Gal(b1-4)GlcNAc(b1-2)Man(a1-6)]Man(b1-4)GlcNAc(b1-4)GlcNAc
Summary of the method: as §1

[22] = molecular target: Gal(b1-4)GlcNAc(b1-3)Gal(b1-4)GlcNAc(b1-3)Gal(b1-4)GlcNAc(b1-3)Gal(b1-4)GlcNAc(b1-2)Man(a1-3)[Gal(b1-4)GlcNAc(b1-3)Gal(b1-4)GlcNAc(b1-3)Gal(b1-4)GlcNAc(b1-3)Gal(b1-4)GlcNAc(b1-2)Man(a1-6)]Man(b1-4)GlcNAc(b1-4)[Fuc(a1-6)]GlcNAc
Summary of the method: as §1

[23] = molecular target: Gal(b1-4)GlcNAc(b1-3)[Fuc(a1-3)GlcNAc(b1-6)]Gal(b1-4)Glc
Summary of the method: as §1

[24] = molecular target: Gal3S(b1-3)[Fuc(a1-4)]GlcNAc
Summary of the method: as §1

Gal3S(b1-4)GlcNAc = molecular target: Gal3S(b1-4)GlcNAc
Summary of the method: as §1

[25] = molecular target: Gal3S(b1-4)[Fuc(a1-3)]GlcNAc
Summary of the method: as §1

Gal6S(b1-4)GlcNAc = molecular target: Gal6S(b1-4)GlcNAc
Summary of the method: as §1

B1: PX14343F-bfa-562-20-562 (Bacteroides fragilis) (protein)
chain: CDDFLDSFPQDTVTNENFWKSKEDADKVLVDIYASLLPKDAIFFDEAMSDNAYLVWDWWGGAQQVANGSYTTSGEIPTNRWNGSYEVIRKCWFLLEGIEKIEDISEQDKNKIIGETYFMLAYNYYVLTSYFGDVPLVTKTLAIPESKQLVRTPKAEVVDYAINKLKEAAVMLEGLSQEKGRVTADACRFLIARMYLYNGDYSNVLETVKLLEGKYQLYREGDTPYEDLFSGVAENSCEVILSVVCDKRVGEIYTSHGGNGIMLLKGITGEDPYRGVTPSGSLVDAYPMADGRLIHEAGSSYDPKKPYEGRDPRFYQSIVYPTGQIKYLDVETGTVKERLYDPEDPTTVPEHQYNYSQPSATGYMWNKYIDYSVYAMNSVWDCTNDIIVFRYADVLLMKAEALLQTKGESAKEEVCNLIDQLRDRCSCGRVHRENYNSKDELMELLKNERRIELANEGLRYMDLIRWKDAEKNTIVTGVGLTGQMYGAYMRKDGVGKDDKTVDVDNTPRRYIETRYFNASKGYLFPIPQKERDLNPNLTQNPNW
With B1 the “glycan array binding signal (z-score)” value (Fuc(a1-2)Gal) was -0.039, the “glycan array binding signal (z-score)” value [1] was 0.115 and the “glycan array binding signal (z-score)” value [2] was -0.43. For the same binder, the “glycan array binding signal (z-score)” value [3] was 1.48, the “glycan array binding signal (z-score)” value [4] was 0.012 and the “glycan array binding signal (z-score)” value [5] was 0.033. For the same binder, the “glycan array binding signal (z-score)” value [6] was -0.301, the “glycan array binding signal (z-score)” value [7] was -0.078 and the “glycan array binding signal (z-score)” value [8] was -0.368. For the same binder, the “glycan array binding signal (z-score)” value [9] was -0.716, the “glycan array binding signal (z-score)” value [10] was 3.69 and the “glycan array binding signal (z-score)” value [11] was 1.42. The “glycan array binding signal (z-score)” value [12] was -0.481, the “glycan array binding signal (z-score)” value [13] was 1.83 and the “glycan array binding signal (z-score)” value [14] was 1.38. For the same binder, the “glycan array binding signal (z-score)” value [15] was -0.369, the “glycan array binding signal (z-score)” value [16] was -0.027 and the “glycan array binding signal (z-score)” value [17] was -0.394. The “glycan array binding signal (z-score)” value [18] was -0.937, the “glycan array binding signal (z-score)” value [19] was 0.332 and the “glycan array binding signal (z-score)” value [20] was 0.08. The “glycan array binding signal (z-score)” value [21] was 0.79, the “glycan array binding signal (z-score)” value [22] was -0.007 and the “glycan array binding signal (z-score)” value [23] was 1.78. For the same binder, the “glycan array binding signal (z-score)” value [24] was -0.53, the “glycan array binding signal (z-score)” value (Gal3S(b1-4)GlcNAc) was 0.086 and the “glycan array binding signal (z-score)” value [25] was 0.472. The “glycan array binding signal (z-score)” value (Gal6S(b1-4)GlcNAc) was 0.658.
